PubChem BioAssay
Calls of active or inactive are those of the source.

What was measured:
Albumin (Bos taurus) = Albumin (Bos taurus) (UniProt P02769); assay: bovine serum albumin binders on microarray, profiling panel, artefact control for SMM control protein annotation, biochemical, small-molecule microarray, Alexa647 label, 635/667 nm fluorescence (AID 1118); details: BSA-A647 binding, fluorescence 635 nm, higher = more signal;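 note: score merges 667 nm emission intensity and signal-to-noise per printed compound spot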
[1] = small-molecule microarray binders of probe aXIP, primary screen, biochemical, NeuroSMM set, 635/667 nm fluorescence (AID 1119); details: higher = more signal, called active from +8 up or from −8 down;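 note: probe is the protein aXip251-270 applied at 1 µg/mL to compound-printed slides; binding of probe to printed compounds measured as 667 nm fluorescence plus signal to noise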
[2] = small-molecule binders of probe aNOTCH3, primary screen, biochemical, small-molecule microarray, 635/667 nm fluorescence (AID 1120); details: higher = more signal;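 note: probe is a biotin-tagged antibody raised against NOTCH3 rather than NOTCH3 protein; score merges spot fluorescence near 667 nm with spot signal to noise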
[3] = small-molecule binders of probe aNOTCH2, primary screen, biochemical, small-molecule microarray, 635/667 nm fluorescence (AID 1121); details: higher = more signal;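 note: score merges feature fluorescence read at 667 nm with its signal to noise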
[4] = target: Carbonic anhydrase 2 (Homo sapiens) (UniProt P00918); assay: CAII small-molecule binders, profiling panel, biochemical, small-molecule microarray, Alexa647-labelled CAII (AID 1122); details: CAII-A647 binding fluorescence, higher = more signal
[5] = COS7 lysate on small-molecule microarray, probe aHis, 635 nm (AID 1123); details: COS7 cell lysate, fluorescence, higher = more signal;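 note: z-score combines 667nm fluorescence intensity with signal-to-noise per printed compound spot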
[6] = compound binding in COS7 lysate, probe aLAP1, primary screen, cell lysate, small-molecule microarray (AID 1124); details: probe aLAP1, fluorescence, higher = more signal;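 note: lysate comes from COS7 cells expressing LAP1 and is applied at 0.3 µg/mL; score merges spot fluorescence near 667 nm with signal-to-noise over triplicate slides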
Sam68 (KHDRBS1) = assay: Sam68 small-molecule binders, primary screen, biochemical, small-molecule microarray, 635 nm fluorescence (AID 1125); details: small-molecule microarray binding, higher = more signal;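 note: score merges 667 nm channel intensity with signal to noise over triplicate slides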
[7] = tested on: Chordin-like protein 2 (CHRDL2); assay: CHRDL2 small-molecule binders, primary screen, biochemical, small-molecule microarray, 635 nm fluorescence (AID 1126); details: small-molecule microarray binding, fluorescence 635 nm; higher = more signal;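 note: printed compound slides probed with Chrdl2 protein at 4 µg/mL for 1 h at 4 C; score merges 667 nm emission intensity with signal to noise over three replicate slides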
[8] = target: Concanavalin-A (Canavalia ensiformis) (UniProt P02866); assay: ConA small-molecule binders, primary screen, artefact control for SMM control protein annotation, biochemical, small-molecule microarray, Alexa647 label, 635 nm (AID 1127); details: ConA-A647 binding fluorescence, higher = more signal;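 note: z combines 667 nm emission intensity with signal-to-noise across three replicate slides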
[9] = anti-His antibody binders, primary screen, artefact control for SMM control protein annotation, biochemical, small-molecule microarray, 635 nm fluorescence (AID 1128); details: anti-His Alexa647 antibody binding, higher = more signal;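 note: score merges feature fluorescence with signal-to-noise for each printed compound spot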
[10] = tested on: Human papillomavirus type 1a E7 protein (residues 1-88); assay: HPV1a E7 small-molecule binders, primary screen, biochemical, small-molecule microarray, residues 1-88, 635 nm (AID 1129); details: small-molecule microarray binding, fluorescence 635 nm; higher = more signal
[11] = target: Focal adhesion kinase 1 (Homo sapiens) (UniProt Q05397); assay: small-molecule microarray binders of FAK, primary screen, biochemical, 635/667 nm fluorescence, BSA, DTT (AID 1130); details: PTK2 binding, 635 nm fluorescence, higher = more signal;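 note: composite of spot emission at 667 nm and signal to noise over triplicate slides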
[12] = tested on: Fibrinogen (Alexa647-labelled); assay: fibrinogen binders on compound microarrays, profiling panel, artefact control for SMM control-protein annotation, biochemical, small-molecule microarray, 635/667 nm fluorescence (AID 1131); details: fibrinogen-A647 binding fluorescence, higher = more signal;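 note: z-score merges 667 nm fluorescence with per-spot signal-to-noise over triplicate slides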
[13] = target: Follistatin (Homo sapiens) (UniProt P19883); assay: follistatin binders on small-molecule microarrays, primary screen, biochemical, small-molecule microarray, 635/667 nm fluorescence (AID 1132); details: FST binding, 635 nm fluorescence, higher = more signal
[14] = target: Fibroblast growth factor 2 (Homo sapiens) (UniProt P09038); assay: FGF2 binders on small-molecule microarrays, primary screen, biochemical, small-molecule microarray, 635/667 nm fluorescence (AID 1133); details: small-molecule microarray binding, FGF2, fluorescence 635/667; higher = more signal
[15] = mitochondrial membrane potential change in A549 cells, profiling panel, cell-based, JC-1 fluorescence, basal, 24 h, 100 nL (AID 1138); details: higher = more signal;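 note: A549 lung adenocarcinoma cells under basal conditions with no added stimulus; test concentration not given here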
Lefty1 = Lefty1 binders on small-molecule microarrays, primary screen, biochemical, small-molecule microarray, 635/667 nm fluorescence (AID 1139); details: small-molecule microarray binding, fluorescence 635/667; higher = more signal
[16] = tested on: wheat germ agglutinin (Triticum aestivum), Alexa647-labelled; assay: wheat germ agglutinin binders on compound microarrays, profiling panel, artefact control for SMM control-protein annotation, biochemical, small-molecule microarray, 635/667 nm fluorescence (AID 1140); details: WGA-A647 binding, 635 nm fluorescence, higher = more signal;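 note: score merges 667 nm feature emission with signal to noise over triplicate slides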
[17] = target: Luciferin 4-monooxygenase (Photinus pyralis) (UniProt P08659); assay: firefly luciferase enzyme inhibitors, primary screen, biochemical, luminescence, purified enzyme, 2006 set (AID 1141); details: SteadyGlo luminescence, 30 min, higher = more signal, called active from +8 up or from −8 down;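 note: cell-free assay with purified firefly luciferase at 100 ng per well in PBS; test concentration not given here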
Luciferin 4-monooxygenase (Photinus pyralis), sequence (P08659 whole entry, looked up): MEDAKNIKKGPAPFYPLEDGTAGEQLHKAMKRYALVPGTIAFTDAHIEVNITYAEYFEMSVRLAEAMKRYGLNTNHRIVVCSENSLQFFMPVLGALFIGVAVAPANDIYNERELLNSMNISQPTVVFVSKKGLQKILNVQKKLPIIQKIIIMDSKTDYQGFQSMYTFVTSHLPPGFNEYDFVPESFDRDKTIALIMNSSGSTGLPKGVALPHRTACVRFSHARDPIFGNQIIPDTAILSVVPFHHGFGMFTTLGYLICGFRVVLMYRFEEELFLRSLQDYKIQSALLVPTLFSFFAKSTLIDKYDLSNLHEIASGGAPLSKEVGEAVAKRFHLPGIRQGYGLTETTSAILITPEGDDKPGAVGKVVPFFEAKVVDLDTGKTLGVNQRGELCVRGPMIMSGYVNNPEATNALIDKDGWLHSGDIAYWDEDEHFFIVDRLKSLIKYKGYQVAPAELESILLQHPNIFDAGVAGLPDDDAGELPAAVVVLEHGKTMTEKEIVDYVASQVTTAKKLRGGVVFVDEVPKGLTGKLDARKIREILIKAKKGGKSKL

Focal adhesion kinase 1 (Homo sapiens), sequence (Q05397 whole entry, looked up): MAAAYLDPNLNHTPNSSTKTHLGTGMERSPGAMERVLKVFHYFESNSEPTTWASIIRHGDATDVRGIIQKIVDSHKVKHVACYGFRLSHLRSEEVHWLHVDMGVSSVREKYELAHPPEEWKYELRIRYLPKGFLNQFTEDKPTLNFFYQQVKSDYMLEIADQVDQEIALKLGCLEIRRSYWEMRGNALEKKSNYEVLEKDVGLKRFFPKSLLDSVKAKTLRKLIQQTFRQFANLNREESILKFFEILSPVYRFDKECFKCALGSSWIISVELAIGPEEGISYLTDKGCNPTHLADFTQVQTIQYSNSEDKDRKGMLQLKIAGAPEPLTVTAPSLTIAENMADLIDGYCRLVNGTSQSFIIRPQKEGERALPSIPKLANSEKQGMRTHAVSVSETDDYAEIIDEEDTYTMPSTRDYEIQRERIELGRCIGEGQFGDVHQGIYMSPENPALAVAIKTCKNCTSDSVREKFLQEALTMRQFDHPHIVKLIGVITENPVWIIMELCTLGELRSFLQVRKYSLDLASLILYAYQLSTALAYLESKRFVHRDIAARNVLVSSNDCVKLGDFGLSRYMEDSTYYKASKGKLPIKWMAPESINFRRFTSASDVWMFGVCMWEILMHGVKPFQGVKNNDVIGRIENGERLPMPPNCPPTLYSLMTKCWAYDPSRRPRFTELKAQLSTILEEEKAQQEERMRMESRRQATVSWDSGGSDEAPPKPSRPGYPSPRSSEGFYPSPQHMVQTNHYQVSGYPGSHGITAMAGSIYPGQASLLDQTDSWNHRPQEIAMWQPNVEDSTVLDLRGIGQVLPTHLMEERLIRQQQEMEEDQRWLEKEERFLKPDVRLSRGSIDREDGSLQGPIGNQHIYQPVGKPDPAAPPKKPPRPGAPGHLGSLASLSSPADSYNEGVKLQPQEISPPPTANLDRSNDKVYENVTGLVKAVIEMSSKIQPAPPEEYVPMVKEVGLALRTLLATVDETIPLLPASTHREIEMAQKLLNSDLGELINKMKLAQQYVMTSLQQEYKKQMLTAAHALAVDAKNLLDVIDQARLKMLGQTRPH
Concanavalin-A (Canavalia ensiformis), sequence (P02866 whole entry, looked up): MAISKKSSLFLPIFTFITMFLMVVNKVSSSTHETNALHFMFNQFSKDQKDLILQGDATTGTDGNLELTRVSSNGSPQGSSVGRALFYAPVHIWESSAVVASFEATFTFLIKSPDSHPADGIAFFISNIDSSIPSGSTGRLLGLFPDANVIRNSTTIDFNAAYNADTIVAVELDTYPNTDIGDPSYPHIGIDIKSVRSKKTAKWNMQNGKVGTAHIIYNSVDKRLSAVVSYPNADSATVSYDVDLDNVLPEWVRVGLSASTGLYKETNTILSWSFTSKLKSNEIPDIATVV
Fibroblast growth factor 2 (Homo sapiens), sequence (P09038 whole entry, looked up): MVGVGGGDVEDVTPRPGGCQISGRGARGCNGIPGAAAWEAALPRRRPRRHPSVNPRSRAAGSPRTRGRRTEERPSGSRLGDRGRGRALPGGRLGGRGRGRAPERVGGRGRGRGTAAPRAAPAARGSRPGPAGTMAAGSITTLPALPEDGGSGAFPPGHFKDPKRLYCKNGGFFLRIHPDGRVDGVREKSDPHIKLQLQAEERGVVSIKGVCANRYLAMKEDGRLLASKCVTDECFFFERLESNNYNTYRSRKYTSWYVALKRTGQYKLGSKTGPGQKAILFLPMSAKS
Albumin (Bos taurus), sequence (P02769 whole entry, looked up): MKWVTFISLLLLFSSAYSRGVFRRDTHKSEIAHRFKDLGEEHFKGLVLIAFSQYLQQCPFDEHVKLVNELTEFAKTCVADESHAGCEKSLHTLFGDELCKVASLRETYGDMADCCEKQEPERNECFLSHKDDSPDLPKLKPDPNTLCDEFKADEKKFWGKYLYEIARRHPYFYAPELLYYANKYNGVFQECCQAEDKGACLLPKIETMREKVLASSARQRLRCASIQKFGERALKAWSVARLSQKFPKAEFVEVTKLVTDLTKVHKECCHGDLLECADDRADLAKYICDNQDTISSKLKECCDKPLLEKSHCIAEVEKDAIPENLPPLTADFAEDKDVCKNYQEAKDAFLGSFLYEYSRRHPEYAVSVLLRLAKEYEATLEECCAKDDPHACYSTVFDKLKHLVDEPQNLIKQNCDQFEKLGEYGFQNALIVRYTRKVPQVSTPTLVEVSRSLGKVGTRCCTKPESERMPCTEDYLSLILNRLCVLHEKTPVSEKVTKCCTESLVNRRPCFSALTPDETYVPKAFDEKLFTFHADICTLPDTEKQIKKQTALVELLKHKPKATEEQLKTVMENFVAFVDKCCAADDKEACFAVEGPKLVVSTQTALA
Follistatin (Homo sapiens), sequence (P19883 whole entry, looked up): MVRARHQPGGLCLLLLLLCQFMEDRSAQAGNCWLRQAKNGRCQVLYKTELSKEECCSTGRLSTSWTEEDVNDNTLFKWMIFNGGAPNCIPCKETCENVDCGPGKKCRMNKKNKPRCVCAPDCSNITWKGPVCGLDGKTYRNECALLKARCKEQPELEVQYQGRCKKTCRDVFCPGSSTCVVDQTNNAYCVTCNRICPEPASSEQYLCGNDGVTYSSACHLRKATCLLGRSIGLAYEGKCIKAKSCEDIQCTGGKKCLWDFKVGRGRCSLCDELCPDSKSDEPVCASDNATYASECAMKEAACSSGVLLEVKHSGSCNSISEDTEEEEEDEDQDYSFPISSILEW

| Structure (SMILES) | composite z-score (Albumin (Bos taurus)) | composite Z-score [1] | composite z-score [2] | composite z-score [3] | composite z-score [4] | composite z-score [5] | composite z-score [6] | composite z-score (Sam68 (KHDRBS1)) | composite z-score [7] | composite z-score [8] | composite z-score [9] | composite z-score [10] | composite z-score [11] | composite z-score [12] | composite z-score [13] | composite z-score [14] | z-score [15] | composite z-score (Lefty1) | composite z-score [16] | z-score [17] |
| --- | --- | --- | --- | --- | --- | --- | --- | --- | --- | --- | --- | --- | --- | --- | --- | --- | --- | --- | --- | --- |
| COCCOC(=O)N1C(=O)[C@@]2(c3cc(C#CC4(O)CCCCCC4)ccc31)[C@H](C(=O)NC[C@H](O)c1ccccc1)[C@H]1C(=O)O[C@H](c3ccccc3)[C@H](c3ccccc3)N1[C@@H]2c1ccc(OCCO)cc1 | 0.067 | 0.244 (inactive) | -0.0328 | -0.0995 | 0.495 | 1.23 | 0.217 | 1.3 | 0.223 | 1.13 | 0.726 | 1.21 | 0.444 | 0.95 | 0.822 | 0.94 | -1.49 | 0.473 | 0.357 | 0.531 (inactive) |
| C[C@H]1ON(c2ccccc2)[C@@H](c2ccccc2)[C@@H]1C(=O)N1C(=O)OC[C@@H]1c1ccccc1 | 0.0537 | 1.2 (inactive) | -0.0493 | -0.118 | 0.259 | 0.46 | -0.0222 | 0.44 | 0.424 | 0.0565 | 0.143 | 0.718 | 0.784 | 0.894 | 1.12 | 0.986 | -0.21 | 0.5 | 0.014 | 0.422 (inactive) |
| CCOC(=O)C1=CCC(c2cccc(Cl)c2)O1 (stereo not given) | 0.581 | -0.214 (inactive) | 0.0357 | -0.0651 | 0.181 | 0.389 | -0.064 | 0.609 | -0.384 | 0.16 | 0.433 | 0.54 | -0.192 | 0.2 | -0.0085 | -0.505 | -1.14 | -0.0196 | 0.225 | 1.7 (inactive) |
| COCCOC(=O)N1C(=O)[C@@]2(c3cc(C#CC4(O)CCCCCC4)ccc31)[C@H](C(=O)N1CCN(c3ncccn3)CC1)[C@H]1C(=O)O[C@H](c3ccccc3)[C@H](c3ccccc3)N1[C@@H]2c1ccc(O)cc1 | 0.886 | 0.528 (inactive) | -0.0006 | -0.0795 | 0.35 | 1.12 | 0.73 | 1.22 | -0.35 | 1.11 | 1.47 | 1.19 | 0.206 | 0.676 | 0.91 | 0.35 | -0.328 | 0.354 | 1.04 | -1.46 (inactive) |
| COCCOC(=O)N1C(=O)[C@@]2(c3cc(C#Cc4ccc(OC)cc4)ccc31)[C@H](c1ccc(OCCO)cc1)N1[C@H](c3ccccc3)[C@H](c3ccccc3)OC(=O)[C@H]1[C@@H]2C(N)=O | 0.641 | 0.498 (inactive) | 0.132 | -0.0404 | 0.573 | 0.441 | 0.617 | 1.35 | 0.488 | 1.16 | 2.14 | 1.13 | 1.03 | 0.519 | 1.41 | 1.31 | -1.28 | 1.39 | 1 | -0.35 (inactive) |
| CCCCCCCCCCC(O)C1C=CC2C(=O)NC(=O)C2N1Nc1ccccn1 (stereo not given) | 0.616 | -0.118 (inactive) | 0.0159 | 0.0118 | 0.287 | 1.85 | -0.0065 | -0.182 | -0.9 | 0.709 | 0.121 | 0.749 | 0.675 | 0.666 | -0.008 | -1.4 | 0.706 | -0.458 | 0.331 | -0.765 (inactive) |
| [N-]=[N+]=Nc1ccccc1C[C@]1(C(=O)NCCN2CCOCC2)N=C(c2ccc(OCCCO)cc2)O[C@H]1c1ccccc1N=[N+]=[N-] | 0.892 | 0.241 (inactive) | 0.505 | 0.141 | 0.584 | 2.84 | 0.505 | 1.29 | 0.415 | 1.15 | 1.55 | 1.24 | -0.0277 | 0.94 | 1.39 | 1.65 | 2.42 | 0.499 | 0.687 | -5.36 (inactive) |
| O=C1OCC=C[C@H]2OC34C=CCN(CCN5CCOCC5)C(=O)[C@H]3N(CCCCCO)C(=O)[C@@H]4[C@@H]12 (stereo not given in full) | 0.485 | -0.232 (inactive) | 0.0694 | -0.117 | 0.829 | 2.03 | -0.723 | -0.229 | 0.129 | 0.476 | 2.23 | -0.277 | 0.311 | -0.155 | -0.307 | -0.12 | -0.829 | -0.0262 | 0.28 | -0.346 (inactive) |
| COCCCNC(=O)[C@@]1(Cc2ccccc2CN=[N+]=[N-])N=C(c2ccc(OCCCO)cc2)O[C@H]1c1ccccc1N=[N+]=[N-] | 0.778 | 0.397 (inactive) | 0.303 | 0.168 | 0.421 | 2.43 | 0.656 | 1.02 | -0.379 | 1.04 | 2.29 | 1.19 | 0.543 | 0.931 | 1.35 | 1.18 | 3.53 | 0.0538 | 1.2 | -4.87 (inactive) |
| COC(=O)[C@@]1(Cc2ccc(OC)cc2)[C@H]2c3cc(C(=O)N(C)C)n(Cc4cc(C)n(C)n4)c3C[C@H]2CN1C(=O)c1ccccc1 | 0.19 | 0.638 (inactive) | 0.166 | 0.0736 | 0.88 | 3.4 | 0.898 | 1.06 | -0.285 | -0.307 | 1.08 | 1.29 | 0.405 | -0.842 | -0.396 | -0.233 | -1.14 | -0.0189 | 0.262 | 1.01 (inactive) |
| NC(=O)[C@@H]1[C@H]2C(=O)O[C@H](c3ccccc3)[C@H](c3ccccc3)N2[C@H](c2ccccc2OCCO)[C@@]12C(=O)Nc1ccc(C#CCCO)cc12 | 0.59 | -0.309 (inactive) | -0.218 | -0.147 | 0.71 | 0.663 | 0.148 | 0.13 | -0.68 | 1.18 | 0.553 | -0.464 | 0.155 | 0.947 | -0.0704 | -0.455 | 0.669 | -0.128 | 0.335 | 1 (inactive) |
